A number with no mark means an inactive call.

This note sets out measurements from the supplement of paper PMC13380429.

The test system of this assay is Vero E6 infected with SARS-CoV-2. Nature of the assay: inhibition of SARS-CoV-2 cytopathic effect; higher = more antiviral protection, active = above 15. The following applies: 1 nM; 48 h. In general terms: Damage to the host cells serves as the signal in cytopathic effect assays.
`O=C(O)c1cccnc1C(=O)O` [quinolinic-acid]: the “inhibition of SARS-CoV-2 cytopathic effect” value (shortened to “inhibition”) is 1.12%. For `CN1C[C@H](CNC(=O)OCc2ccccc2)C[C@@H]2c3cccc4c3c(cn4C)C[C@H]21` [metergoline], the “inhibition” value is -10.3%.

For the molecule `O=C(Cc1ccc(-c2ccccc2)cc1)Nc1ccccn1` [difenpiramide], the “inhibition” value is 2.42%. As for `CC(C)C(=O)SCCCCC[C@H](NC(=O)OC(C)(C)C)C(=O)NC12CC3CC(CC(C3)C1)C2`, the “inhibition” value is -5.42%. On to `CC(C)N1Cc2cc(S(C)(=O)=O)ccc2N(CCN2CC=C(c3c[nH]c4cc(F)ccc34)CC2)S1(=O)=O`, for which the “inhibition” value was -0.02%. The figure for `NC[C@@H](O)CC(=O)O` [aminohydroxybutyric-acid] is -3.49%. The figure for `O=C(/C=C/c1cccc(S(=O)(=O)Nc2ccccc2)c1)NO` [belinostat] is -1.11%. Consider `NC(=O)c1cccc(N)c1` [3-amino-benzamide], for which the “inhibition” value is -2.7%. On to `c1ccc(CCCN2CCN(CCOC(c3ccccc3)c3ccccc3)CC2)cc1`, for which the “inhibition” value is 0.71%. Take `O=C(OC(C(F)(F)F)C(F)(F)F)N1CCN(Cc2cccc(Oc3ccccc3)c2)CC1`: the “inhibition” value is 3.59%. As to `CN(Cc1ccc(C(C)(C)C)cc1)Cc1cccc2ccccc12` [butenafine], the “inhibition” value is 0.43%. The value for `CC(=O)c1ccc2c(c1)[C@H](NC(=O)c1ccc(F)c(Cl)c1)[C@H](O)C(C)(C)O2` [tonabersat] was -2.31%.

`C[C@@]1(c2cc(-c3cncnc3)c(F)cc2F)CCSC(N)=N1`: the “inhibition” value was -0.91%.

With `c1ccc2[nH]c(-c3cscn3)nc2c1` [tiabendazole], the “inhibition” value is 2.1%. The value for `CC1(C)C(=O)NC2=C1C(=O)C(=O)c1ccccc12` was 0.25%. The figure for `COC[C@H](NC(=O)c1cnc(C)s1)C(=O)N[C@@H](COC)C(=O)N[C@@H](Cc1ccccc1)C(=O)[C@@]1(C)CO1` [oprozomib] is 0.33%; for `CN(C)C(=O)[C@H](O)[C@H](Cc1ccccc1)NC(=O)c1cc2cc(Cl)ccc2[nH]1` it is 0.8%; for `CO[C@@H]1[C@H](N(C)C(=O)c2ccccc2)C[C@H]2O[C@]1(C)n1c3ccccc3c3c4c(c5c6ccccc6n2c5c31)C(=O)NC4` [midostaurin] it is -10.1%.

Turning to `NS(=O)(=O)c1cccc2c1c([N+](=O)[O-])cc1nc(O)c(O)nc12`, the “inhibition” value is 2.79%. Take `CCOC(=O)c1ccc(C#Cc2ccc3c(c2)C(C)(C)CCS3)nc1` [tazarotene]: the “inhibition” value is 0.41%. Take `Cc1c(Cl)c(C)[n+]([O-])c(Cl)c1-c1noc(-c2cc(O)c(O)c([N+](=O)[O-])c2)n1` [opicapone]: the “inhibition” value was 2.55%. Consider `CC(=O)OCC(=O)[C@@]1(O)CC[C@H]2[C@@H]3CCC4=CC(=O)CC[C@]4(C)[C@@]3(F)[C@@H](O)C[C@@]21C`, for which the “inhibition” value is -1.46%. Consider `N[C@@H](C(=O)N[C@@H]1C(=O)N2C(C(=O)O)=C(Cl)CC[C@H]12)c1ccccc1` [loracarbef], for which the “inhibition” value is 7.18%. Regarding `Cc1cnc(-c2cnc(NCCNc3ccc(C#N)cn3)nc2-c2ccc(Cl)cc2Cl)[nH]1`, the “inhibition” value is 2.72%. `CNCCCOc1cc(F)c(-c2c(Cl)nc3ncnn3c2N[C@@H](C)C(F)(F)F)c(F)c1` [cevipabulin]: the “inhibition” value was 1.36%. With `CC(=C(CCO)SSCC1CCCO1)N(C=O)Cc1cnc(C)nc1N` (stereo in doubt) [fursultiamine], the “inhibition” value was 2.52%. Consider `CC(C)(C)[C@]1(O)CCN2C[C@H]3c4ccccc4CCc4cccc(c43)[C@@H]2C1` [butaclamol], for which the “inhibition” value is 1.69%. For the molecule `CCC(=O)OCC(=O)[C@@]1(OC(=O)CC)[C@@H](C)C[C@H]2[C@@H]3CCC4=CC(=O)C=C[C@]4(C)[C@@]3(Cl)[C@@H](O)C[C@@]21C` [beclomethasone-dipropionate], the “inhibition” value was -9.44%. The value for `C/N=C(/NC#N)NCCSCc1csc(NC(=N)N)n1` [tiotidine] was -3.61%; that for `CCCNC(=O)N1N=C(c2ccc(N)cc2)c2cc3c(cc2C1C)OCO3` (stereo not drawn) was -4.65%; that for `Cc1ncc([N+](=O)[O-])n1CC(C)O` (stereo not drawn) [secnidazole] was -4.41%. Regarding `CC(=O)Nc1nnc(S(N)(=O)=O)s1` [acetazolamide], the “inhibition” value was -0.16%. The value for `CC1(C)C(=O)N(c2ccc(C#N)c(C(F)(F)F)c2)C(=O)N1CCCCO` was 2.69%.
